14 molecules from PubChem BioAssay can be followed below.

Assay [1] concerns Plasmodium falciparum Sir2 (PF13_0152, Sir2A). Briefly: Plasmodium falciparum Sir2A binding compounds – biochemical, small-molecule microarray, 635 nm fluorescence, primary screen (AID 1098).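 Note: score merges spot fluorescence intensity with its signal-to-noise ratio.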 The note with it: fluorescence 635 nm, higher = more signal.
Assay [2] can be described thus: probe aDKK1 binding to arrayed compounds – biochemical, biotinylated probe, 635/667 nm fluorescence, primary screen (AID 1099).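 Note: score merges 667nm spot fluorescence with signal to noise across triplicate slides; reference of the scale not given here.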 To be noted: small-molecule microarray, higher = more signal.
Assay [3] in a line: probe aCHRDL2 binding to arrayed compounds – biochemical, biotinylated probe, 635/667 nm fluorescence, primary screen (AID 1100). To be noted: small-molecule microarray, higher = more signal.
Assay [4] in a line: change in splice reporter luminescence, either direction, cell-based, HEK293, spliceosome inhibition project, primary screen (AID 1101).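 Note: HEK293 cells carrying a splicing-competent luciferase reporter gene; test concentration not given here.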 The note with it: HEK293 splicing luciferase reporter, 24 h, higher = more signal, called active from +8 up or from −8 down. A general note: Reporter assays use an easily measured gene product as a stand-in for the process of interest.
Assay [5] addresses Fibroblast growth factor 10 (Homo sapiens) (UniProt O15520). Briefly: compounds binding fibroblast growth factor 10 – biochemical, small-molecule microarray, 635 nm fluorescence, primary screen (AID 1102). To be noted: FGF10 binding, fluorescence 635 nm, higher = more signal.
Assay [6] deals with glycogen synthase kinase-3 (GSK3A per assay name; protocol says GSK3B). Description: compounds binding glycogen synthase kinase-3 – biochemical, small-molecule microarray, 635 nm fluorescence, GSK3A, primary screen (AID 1103). Note: the record names both GSK3A and GSK3B. To be noted: fluorescence 635 nm, higher = more signal.
Assay [7] has as its target Epidermal growth factor receptor (Homo sapiens) (UniProt P00533). Briefly: compounds binding epidermal growth factor receptor – biochemical, small-molecule microarray, 635 nm fluorescence, primary screen (AID 1104).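 Note: score merges 667 nm emission intensity with spot signal to noise over triplicate slides.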 The note with it: EGFR binding, higher = more signal.
In assay [8] the target is Follistatin-related protein 3 (Homo sapiens) (UniProt O95633). Description: compounds binding follistatin-related protein 3 – biochemical, small-molecule microarray, 635 nm fluorescence, primary screen (AID 1105).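 Note: score merges emission near 667 nm and signal to noise per printed spot across three slides.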 The note with it: FSTL3 binding, higher = more signal.
Follistatin-related protein 3 (Homo sapiens), sequence (O95633 whole entry, looked up): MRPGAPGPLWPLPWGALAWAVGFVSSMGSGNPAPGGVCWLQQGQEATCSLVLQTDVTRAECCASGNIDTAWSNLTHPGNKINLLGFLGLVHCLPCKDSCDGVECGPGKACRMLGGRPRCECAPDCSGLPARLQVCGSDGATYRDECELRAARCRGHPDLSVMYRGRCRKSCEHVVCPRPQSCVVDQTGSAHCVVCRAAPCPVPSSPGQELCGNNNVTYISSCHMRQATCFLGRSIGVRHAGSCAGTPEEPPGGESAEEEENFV
Assay [9] deals with Dickkopf-related protein 1 (Homo sapiens) (UniProt O94907). Briefly: small molecules binding DKK1 protein – biochemical, small-molecule microarray, 635 nm fluorescence scan, primary screen (AID 1106).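 Note: score merges emission near 667 nm with signal to noise over three replicate slides.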 To be noted: higher = more signal.
Dickkopf-related protein 1 (Homo sapiens), sequence (O94907 whole entry, looked up): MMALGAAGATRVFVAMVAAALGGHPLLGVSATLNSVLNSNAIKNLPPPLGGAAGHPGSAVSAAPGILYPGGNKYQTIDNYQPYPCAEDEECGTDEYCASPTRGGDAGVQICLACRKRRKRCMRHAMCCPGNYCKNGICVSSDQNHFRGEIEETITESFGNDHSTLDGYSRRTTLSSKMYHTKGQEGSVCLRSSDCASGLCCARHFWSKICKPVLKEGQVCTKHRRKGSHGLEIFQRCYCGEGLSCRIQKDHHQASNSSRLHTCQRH
Assay [10] relates to Inhibin beta A chain (activin A). Briefly: small molecules binding activin A – biochemical, small-molecule microarray, 635 nm fluorescence scan, primary screen (AID 1107).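 Note: mouse activin A protein probed at 4.33 µg/mL on printed slides; score merges bound-protein fluorescence near 667 nm with spot signal-to-noise.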 To be noted: INHBA, higher = more signal.

Calls of active or inactive are those of the source.

Fibroblast growth factor 10 (Homo sapiens), sequence (O15520 whole entry, looked up): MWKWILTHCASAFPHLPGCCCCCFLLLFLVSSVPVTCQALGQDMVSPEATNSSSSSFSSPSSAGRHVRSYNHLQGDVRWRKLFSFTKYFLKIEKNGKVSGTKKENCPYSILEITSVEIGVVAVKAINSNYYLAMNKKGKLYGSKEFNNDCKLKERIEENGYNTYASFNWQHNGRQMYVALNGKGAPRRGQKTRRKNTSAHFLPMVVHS
Epidermal growth factor receptor (Homo sapiens), sequence (P00533 whole entry, looked up): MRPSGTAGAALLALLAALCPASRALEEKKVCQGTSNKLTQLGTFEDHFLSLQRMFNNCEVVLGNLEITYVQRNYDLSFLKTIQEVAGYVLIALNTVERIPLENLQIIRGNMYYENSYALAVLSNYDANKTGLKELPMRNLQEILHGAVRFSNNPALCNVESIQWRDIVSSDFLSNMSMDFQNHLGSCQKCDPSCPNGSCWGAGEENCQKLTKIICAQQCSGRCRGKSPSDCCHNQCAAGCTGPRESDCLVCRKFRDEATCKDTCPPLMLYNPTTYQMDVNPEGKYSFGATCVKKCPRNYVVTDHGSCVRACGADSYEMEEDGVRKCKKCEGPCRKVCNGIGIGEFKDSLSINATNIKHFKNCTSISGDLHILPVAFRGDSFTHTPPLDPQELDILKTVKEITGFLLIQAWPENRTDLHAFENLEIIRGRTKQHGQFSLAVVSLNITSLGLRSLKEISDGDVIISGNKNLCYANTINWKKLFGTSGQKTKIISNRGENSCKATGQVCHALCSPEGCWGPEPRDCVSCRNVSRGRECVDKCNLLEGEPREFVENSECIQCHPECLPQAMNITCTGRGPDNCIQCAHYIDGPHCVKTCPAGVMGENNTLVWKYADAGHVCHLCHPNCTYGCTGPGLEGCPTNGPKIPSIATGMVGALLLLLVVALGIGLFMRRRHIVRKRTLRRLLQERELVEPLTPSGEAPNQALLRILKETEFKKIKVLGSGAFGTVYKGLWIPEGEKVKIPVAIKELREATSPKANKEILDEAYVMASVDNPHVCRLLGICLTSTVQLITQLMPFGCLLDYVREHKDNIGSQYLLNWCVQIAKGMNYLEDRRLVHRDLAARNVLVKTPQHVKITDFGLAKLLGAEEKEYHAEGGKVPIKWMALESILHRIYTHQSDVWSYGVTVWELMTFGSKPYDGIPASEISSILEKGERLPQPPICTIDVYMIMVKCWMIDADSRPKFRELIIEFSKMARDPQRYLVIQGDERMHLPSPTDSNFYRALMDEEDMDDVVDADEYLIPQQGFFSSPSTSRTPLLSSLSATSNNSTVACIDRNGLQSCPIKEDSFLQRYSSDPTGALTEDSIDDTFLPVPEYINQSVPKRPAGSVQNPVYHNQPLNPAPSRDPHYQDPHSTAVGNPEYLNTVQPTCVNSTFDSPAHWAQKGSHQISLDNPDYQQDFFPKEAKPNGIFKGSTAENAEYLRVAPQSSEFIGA

Turning to `CCCN1C(=O)[C@@]2(CCC(=O)OC(C)(C)C)N=C(c3ccc(OCCCO)cc3)O[C@H]2c2ccccc21`, the composite z-score in assay [1] is 0.902; in assay [2], -0.243; in assay [3] it was 0.713; in assay [5] it was 0.9; in assay [6], 1.22; in [7], 0.246. Besides, the composite z-score worked out at 0.874 in assay [8], 0.242 in assay [9] and 1.03 in [10]. For the same molecule, in assay [4], the z-score was 0.478 (inactive).
`CCCNC(=O)[C@@]1(c2ccc([N+](=O)[O-])cc2)CC(=O)N(CC23CC4CC(CC(C4)C2)C3)[C@@H]1c1ccc(CO)cc1`: the composite z-score in assay [1] was 0.814; in assay [2], 0.644; in [3], -0.0905; in assay [5], 0.425; in assay [6] it was 0.108; in [7], 0.533. The figures for the composite z-score in assay [8], in [9] and in assay [10] were 1.34, 0.138 and -0.247, respectively. The z-score in assay [4] was 0.228 (inactive).
Regarding `CCOC(=O)C[C@H]1[C@H](OC(=O)Cc2ccc3c(c2)OCO3)[C@@H](NC(=O)C2CCCCC2)c2cc(OCCCO)ccc2N1C(=O)Cc1ccc(OC)cc1`, the composite z-score in assay [1] is 0.17; in [2] it was -0.244; in assay [3], -0.214; in assay [5], 0.919; in assay [6], 0.646; in assay [7], 0.252. Further, the values for the composite z-score in assay [8], in [9] and in assay [10] were 0.297, 0.316 and 0.561, respectively. For the same molecule, the z-score in assay [4] was -1.6 (inactive).
On to `C#CCN(C(/C=C/c1ccccc1)CO)C(C(=O)O)c1ccccc1` (stereo not given), for which the composite z-score in assay [1] was -0.211; in assay [2], -0.285; in [3] it was -0.447; in assay [5] it was 0.0698; in [6], -0.953; in assay [7] it was -0.0139. In addition, the composite z-score in [8] was -0.435; in assay [9], 0.122; in assay [10], -0.99. In addition, the z-score in [4] was -1.89 (inactive).
Take `COc1ccc(CCNC(=O)[C@@]2(Sc3ccc(C)cc3)CC(=O)N(Cc3ccccc3Cl)[C@@H]2c2ccc(CO)cc2I)cc1`: the composite z-score in assay [1] is 0.661; in assay [2] it was 0.195; in assay [3], 0.989; in [5], -0.778; in assay [6], 0.351; in [7] it was -1.08. Further, the composite z-score in assay [8] was -0.78; in [9], -1.15; in assay [10] it was 1.24. Further, in assay [4], the z-score was -1.1 (inactive).
As for `COc1cccc(C(=O)O[C@H]2CC[C@]3(C)C4=C(CCC3C2(C)C)[C@]2(C)CC[C@H]([C@H](C)CCCC(C)C)[C@@]2(C)CC4)c1` (stereo not given in full), the composite z-score is 0.399 in assay [1]; -0.056 in assay [2]; -0.495 in assay [3]; 0.647 in [5]; 0.495 in [6]; 0.527 in [7]. The values for the composite z-score in assay [8], in assay [9] and in assay [10] were 0.459, 0.389 and 0.468, respectively. Further, the z-score in assay [4] is -1.23 (inactive).
Turning to `C=CCC(OC(C)=O)[C@@H]1[C@@H](N(Cc2ccc(-c3ccccc3)cc2)C(=O)Cc2ccc(OC)cc2)c2cc(OCCCO)ccc2N1C(=O)c1ccc2ccccc2n1` (stereo not given in full), the composite z-score in [1] is -0.245; in [2] it was -0.106; in assay [3], 0.027; in [5], -0.19; in assay [6], -0.494; in [7], 0.24. Also, the values for the composite z-score in assay [8], in [9] and in assay [10] were -0.0321, 0.37 and 1.48, respectively. Moreover, in assay [4], the z-score was -1.33 (inactive).
Turning to `CS(=O)(=O)CCOC(=O)C1=CC(CCCO)=CC(c2cccs2)N(Cc2cc3c(cc2Br)OCO3)C=C1C(=O)OCCS(C)(=O)=O` (stereo not given), the composite z-score in [1] is 0.727; in assay [2] it was -0.0606; in [3], 0.15; in assay [5] it was 1.04; in assay [6], 1.25; in assay [7], 0.259. The composite z-score in [8] was found to be 1.22; in assay [9] it was 0.238; in assay [10], 1.2. Further, in assay [4], the z-score was 0.576 (inactive).
On to `O=C1C2C=CC(C(O)c3ccc(-c4ccccc4)s3)N(n3cnnc3)C2C(=O)N1Cc1ccccc1` (stereo not given), for which the composite z-score in [1] was 0.633; in [2], 0.0447; in assay [3], 0.746; in assay [5], 0.0262; in assay [6] it was -0.751; in assay [7] it was -0.486. The figures for the composite z-score in assay [8], in [9] and in [10] were -0.435, -0.539 and 0.631, respectively. Further, the z-score in [4] was -0.36 (inactive).
As for `O=c1oc(-c2ccccc2)nc2cc(Br)ccc12`, the composite z-score in assay [1] was 0.486; in [2] it was -0.184; in assay [3], -0.493; in assay [5], 0.312; in assay [6] it was 0.838; in [7], 0.448. The composite z-score in assay [8] was 0.582; in assay [9] it was 0.508; in assay [10], -0.0295. Further, the z-score in assay [4] was -0.288 (inactive).
For `CC(C)(C)N1CC=CC23O[C@@H]4/C=C\CCCOC(=O)C4[C@H]2C(=O)N(CCO)[C@@H]3C1=O` (stereo not given in full), the composite z-score in [1] was 1.59; in assay [2], -0.0986; in assay [3], -0.0141; in assay [5], -0.142; in assay [6], -0.764; in [7], -0.932. Further, the values for the composite z-score in assay [8], in [9] and in assay [10] were -1.28, -0.377 and 0.0995, respectively. Further, in assay [4], the z-score is -0.639 (inactive).
With `NC(=O)NCC#Cc1ccc2c(c1)[C@]1(C(=O)N2)[C@H](C(=O)N2CCCCCCC2)[C@H]2C(=O)O[C@H](c3ccccc3)[C@H](c3ccccc3)N2[C@@H]1c1ccc(OCCO)cc1`, the composite z-score was found to be 1.2 in assay [1]; 2.11 in [2]; 1.36 in assay [3]; 1.29 in [5]; 0.748 in assay [6]; 1.35 in assay [7]. For the same molecule, the results for the composite z-score in [8], in assay [9] and in assay [10] were 1.63, 1.75 and 1.53, respectively. Besides, in [4], the z-score was -0.144 (inactive).
Regarding `[N-]=[N+]=NCc1ccccc1C[C@@]1(C(=O)N2CCOCC2)N=C(c2ccc(OCCCO)cc2)O[C@@H]1c1ccccc1CN=[N+]=[N-]`, the composite z-score in assay [1] was determined as 1.63; in assay [2], 1.22; in assay [3] it was 1.37; in [5], 1.46; in [6], 0.965; in assay [7], 0.422. Also, the composite z-score is 0.656 in assay [8], -0.0757 in assay [9] and 0.811 in [10]. The z-score in [4] is -0.429 (inactive).
For `COc1ccc(C#Cc2ccc3c(c2)[C@]2(C(=O)N3)[C@H](c3ccc(O)cc3)N3[C@H](c4ccccc4)[C@H](c4ccccc4)OC(=O)[C@H]3[C@@H]2C(=O)NC[C@H](O)c2ccccc2)cc1`, the composite z-score was 1.14 in [1]; 0.155 in [2]; 0.397 in assay [3]; 0.94 in [5]; 0.755 in assay [6]; 0.206 in assay [7]. The values for the composite z-score in assay [8], in assay [9] and in assay [10] were 0.801, 0.233 and 0.282, respectively. In addition, the z-score in assay [4] was -1.02 (inactive).
